The text below walks through data of PubChem BioAssay.

Where “and” joins values, the source holds several entries; their conditions need not be identical. Identical values can stand only once. Inconclusive results are not listed. Calls of active or inactive are those of the source.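 How the source made its calls, unless noted: active means normalized viability below 100% at a tested concentration; inactive means the rest.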

Test [1] concerns Aerobactin synthetase IucA (Klebsiella pneumoniae). Briefly: inhibition of K. pneumoniae IucA enzyme – biochemical, Tocris library, absorbance (AID 1345561; call rule not given here;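 further: 100% = enzyme without compound and 0% = no enzyme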). The conditions noted are these: purified IucA enzyme assay, absorbance (OD) read-out; stronger effect = lower value;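 tested at 8 µM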.
A short description of test [2]: viability loss in pontine glioma line – cell-based, SU-DIPG-XVII, MIPE5.0, CellTiter-Glo, qHTS, dose response (AID 1347060; cut-off not given, nearly all actives have AC50 up to about 26 µM;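 on AC50: cells exposed to compound for 48 hours before viability readout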). To be noted: CellTiter-Glo ATP luminescence. A general note: ATP-based viability assays read luminescence as a measure of living cells.
Test [3] is described as follows: viability loss in pontine glioma line – cell-based, SU-DIPG-XIII, MIPE4.0, CellTiter-Glo, qHTS, dose response (AID 1347061; cut-off not given, nearly all actives have AC50 up to about 37 µM;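 further: cells exposed to compound for 48 hours before readout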). To be noted: CellTiter-Glo ATP luminescence.
Test [4] can be described thus: viability loss in pontine glioma line – cell-based, JHH-DIPG-1, MIPE4.0, CellTiter-Glo, qHTS, dose response (AID 1347062; cut-off not given, nearly all actives have AC50 up to about 27 µM;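 on AC50: cells exposed to compound for two days before readout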). The conditions noted are these: JHH-DIPG-1 viability, CellTiter-Glo ATP luminescence.
A short description of test [5]: viability loss in pontine glioma line – cell-based, SU-DIPG-XXV, MIPE5.0, CellTiter-Glo, qHTS, dose response (AID 1347065; cut-off not given, nearly all actives have AC50 up to about 26 µM;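 further: cells exposed to compound for 48 hours before ATP readout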). The conditions noted are these: CellTiter-Glo ATP luminescence.
Test [6] is described as follows: growth inhibition of DIPG cells – cell-based, MIPE4.0 library, CellTiter-Glo luminescence, qHTS (AID 1347066; cut-off not given, nearly all actives have AC50 up to about 30 µM;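 further: cells exposed to compound for 48 hours before readout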). To be noted: SU-DIPG-VI viability, CellTiter-Glo ATP luminescence.
Test [7] is described as follows: JHH-DIPG-1 glioma cell viability, MIPE5.0 library, CellTiter-Glo luminescence, qHTS (AID 1347067; cut-off not given, nearly all actives have AC50 up to about 26 µM;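 further: cells exposed to compound for 48 hours before readout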). To be noted: JHH-DIPG-1 glioma viability, CellTiter-Glo ATP luminescence.
The nature of test [8]: growth inhibition of DIPG cells – cell-based, MIPE5.0 library, qHTS (AID 1347068; cut-off not given, nearly all actives have IC50 up to about 30 µM;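 on IC50: cells exposed to compound for 48 hours before viability readout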). The conditions noted are these: SU-DIPG-XXV viability. In general terms: Quantitative high-throughput screening tests each substance at several concentrations.
Test [9] can be described thus: viability loss with induced miR-34 in A549 – imaging, A549 dox-inducible miR-34, nuclei and caspase counts, primary screen (AID 1347080;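 active means compounds whose cell count with miR-34 switched on is under 0.7 times the count with it off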). The conditions noted are these: A549 miR-34 inducible, Hoechst nuclei count, 48 h.
Test [10] is described as follows: compounds altering HSF1 focus formation in cells – imaging, Selleck Cancer Library (AID 1347162; in the data active means plate-normalised HSF1 focus index below about 0.46). To be noted: human cells, HSF1 nuclear foci imaging, at 10 µM; SSMD: measured here: HSF1 foci SSMD mean; cell count: measured here: cell number; plate-normalised HSF1 focus index: stronger effect = lower value.
Test [11] is described as follows: MELAS cybrid and Rieske KO viability enhancers – cell-based, MELAS cybrids, Rieske KO mouse fibroblasts, CellTiter-Glo, primary screen (AID 1508586;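 active means mean z-score across replicates of 1.96 or higher in either the MELAS or the Rieske mutant cell line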;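 further: z relative to plate mean and SD of compound and empty wells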). To be noted: low glucose.
Test [12] is described as follows: drug combination growth inhibition, ovarian cancer – cell-based, oncology-focused library, rucaparib conditional, profiling panel (AID 1508598). The conditions noted are these: patient-derived ovarian cancer cells, CellTiter-Glo viability, 144 h, stronger effect = lower value.
Test [13] in a line: galactose survival enhancers in mitochondrial complex I cybrids – cell-based, galactose medium, ATP luminescence, primary screen (AID 1645843;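 active means z-score of at least 1.8 in each of two replicates, scored against plate mean and spread of sample wells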;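 further: positive z means more ATP and so rescue of galactose-driven cybrid death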). To be noted: complex I mutant cybrid cells, 72 h, stronger effect = higher value.
Test [14] in a line: viability loss in pontine glioma line – cell-based, SU-DIPG-XIII, MIPE5.0, CellTiter-Glo, qHTS, dose response (AID 1347064; cut-off not given, nearly all actives have AC50 up to about 23 µM;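 on AC50: cells exposed to compound for 48 hours before the viability read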). To be noted: CellTiter-Glo ATP luminescence.
Setting [15] is: stronger effect = lower value, cell number ratio, induced over uninduced.
Where [16] appears, read: measured here: relative caspase fold change +Dox/-Dox.
Setting [17] is: measured here: total cells with miR-34 induction, stronger effect = lower value.
Setting [18] is: measured here: total cells without miR-34 induction.

With `N#Cc1c(O)c2c(-c3ccc(-c4ccccc4O)cc3)csc2[nH]c1=O`, the remaining activity in test [1] is 103% (inactive). For the same compound, the compound was called inactive in test [2], in test [3], in [4], in [5], in test [6] and in test [7]. Moreover, in test [8], the outcome was inactive. In addition, the fold change in test [9] (setting [15]) is 0.919 (inactive) and 1.01 (inactive); in test [9] (setting [16]) it was 0.924 and 1.54. Also, the cell count in test [9] (setting [17]) was 10000 and 9660; in [9] (setting [18]), 10900 and 9540; in test [10], 7410. The same compound had an SSMD in test [10] of 3.35. Moreover, the plate-normalised HSF1 focus index in test [10] was 1.12 (inactive). Moreover, the z-score in test [11] (MELAS cybrid survival, CellTiter-Glo 48 h, stronger effect = higher value) is -0.277 (inactive); in test [11] (Rieske KO mouse fibroblast survival, CellTiter-Glo 72 h), 1.29; in test [13], 1.98 (inactive). The viability in test [12] (at 0.000305 µM, OCI-C5x cells, with rucaparib 10 µM, 100% = cells with rucaparib alone) is 106% (inactive); in test [12] (at 0.000305 µM, OCI-C5x cells, without rucaparib), 121% (inactive); in [12] (at 0.000305 µM, OCI-P5x cells, with rucaparib 20 µM, 100% = cells with rucaparib alone), 114% (inactive); in test [12] (at 0.000305 µM, OCI-P5x cells, without rucaparib), 119% (inactive); in test [12] (at 0.00122 µM, OCI-C5x cells, with rucaparib 10 µM, 100% = cells with rucaparib alone) it was 115% (inactive); in test [12] (at 0.00122 µM, OCI-C5x cells, without rucaparib) it was 131% (inactive). The viability in test [12] (at 0.00122 µM, OCI-P5x cells, with rucaparib 20 µM, 100% = cells with rucaparib alone) is 119% (inactive); in test [12] (at 0.00122 µM, OCI-P5x cells, without rucaparib), 107% (inactive); in test [12] (at 0.00488 µM, OCI-C5x cells, with rucaparib 10 µM, 100% = cells with rucaparib alone) it was 111% (inactive); in [12] (at 0.00488 µM, OCI-C5x cells, without rucaparib), 126% (inactive); in [12] (at 0.00488 µM, OCI-P5x cells, with rucaparib 20 µM, 100% = cells with rucaparib alone), 116% (inactive); in test [12] (at 0.00488 µM, OCI-P5x cells, without rucaparib), 113% (inactive). The viability in test [12] (at 0.0195 µM, OCI-C5x cells, with rucaparib 10 µM, 100% = cells with rucaparib alone) is 112% (inactive); in test [12] (at 0.0195 µM, OCI-C5x cells, without rucaparib) it was 122% (inactive); in test [12] (at 0.0195 µM, OCI-P5x cells, with rucaparib 20 µM, 100% = cells with rucaparib alone) it was 116% (inactive); in test [12] (at 0.0195 µM, OCI-P5x cells, without rucaparib), 114% (inactive); in test [12] (at 0.0781 µM, OCI-C5x cells, with rucaparib 10 µM, 100% = cells with rucaparib alone), 113% (inactive); in test [12] (at 0.0781 µM, OCI-C5x cells, without rucaparib), 127% (inactive). The viability in [12] (at 0.0781 µM, OCI-P5x cells, with rucaparib 20 µM, 100% = cells with rucaparib alone) was 119% (inactive); in test [12] (at 0.0781 µM, OCI-P5x cells, without rucaparib) it was 115% (inactive); in [12] (at 0.313 µM, OCI-C5x cells, with rucaparib 10 µM, 100% = cells with rucaparib alone) it was 115% (inactive); in test [12] (at 0.313 µM, OCI-C5x cells, without rucaparib) it was 134% (inactive); in test [12] (at 0.313 µM, OCI-P5x cells, with rucaparib 20 µM, 100% = cells with rucaparib alone) it was 117% (inactive); in test [12] (at 0.313 µM, OCI-P5x cells, without rucaparib), 118% (inactive). For the same compound, the viability was 112% (inactive) in test [12] (at 1.25 µM, OCI-C5x cells, with rucaparib 10 µM, 100% = cells with rucaparib alone); 140% (inactive) in [12] (at 1.25 µM, OCI-C5x cells, without rucaparib); 107% (inactive) in [12] (at 1.25 µM, OCI-P5x cells, with rucaparib 20 µM, 100% = cells with rucaparib alone); 107% (inactive) in test [12] (at 1.25 µM, OCI-P5x cells, without rucaparib); 118% (inactive) in [12] (at 5 µM, OCI-C5x cells, with rucaparib 10 µM, 100% = cells with rucaparib alone); 135% (inactive) in test [12] (at 5 µM, OCI-C5x cells, without rucaparib). The viability in [12] (at 5 µM, OCI-P5x cells, with rucaparib 20 µM, 100% = cells with rucaparib alone) is 92.2% (active); in test [12] (at 5 µM, OCI-P5x cells, without rucaparib), 90.6% (active).
As for `CCOC(=O)C1=C(C)NC(=S)NC1c1cccc(O)c1` (stereo not given), in [1], the remaining activity is 109% (inactive). The result in test [2], in test [3], in test [14], in [6], in test [7] and in [8] was inactive. The fold change is 0.947 (inactive) and 1.05 (inactive) in test [9] (setting [15]); 1 and 0.625 in test [9] (setting [16]). For the same compound, the cell count was 2900 and 8090 in test [9] (setting [17]); 3060 and 7690 in test [9] (setting [18]). The z-score in test [13] is 0.085 (inactive).
Consider `CCOc1ccc(Nc2nc(-c3c(C)nc4ccccn34)cs2)cc1`, for which the remaining activity in [1] was 103% (inactive). Moreover, the AC50 in test [2] was 66.1 nM (active); in [4] it was 16.6 µM (active); in test [14], 59 nM (active); in test [5], 37.2 nM (active); in test [7], 52.5 nM (active). Also, in [6], the outcome was inactive. In addition, the IC50 in [8] was 0.372 µM (active). In addition, the figures for the fold change in test [9] (setting [15]) and in test [9] (setting [16]) were 1.03 (inactive) and 1.27, respectively. Moreover, the cell count in test [9] (setting [17]) is 2200; in test [9] (setting [18]), 2140; in test [10] it was 6300. This compound came in with an SSMD in test [10] of 4.16. The plate-normalised HSF1 focus index in test [10] is 1.25 (inactive). Besides, the z-score in test [13] was -0.68 (inactive).
For the compound `O=c1[nH]nc(Sc2ncc([N+](=O)[O-])s2)n1-c1ccc2c(c1)OCCO2`, in test [1], the remaining activity was 125% (inactive). The AC50 was 3720 nM (active) in test [2]; 5.9 µM (active) in [3]; 5.26 µM (active) in test [4]; 3720 nM (active) in [14]; 2350 nM (active) in [5]; 2.64 µM (active) in test [6]. Besides, in test [7], the AC50 is 2950 nM (active). Besides, the IC50 in test [8] is 23.5 µM (active). Also, the fold change was 1.25 (inactive) in test [9] (setting [15]) and 0.969 in [9] (setting [16]). Besides, the results for the cell count in test [9] (setting [17]), in test [9] (setting [18]) and in test [10] were 2070, 1660 and 5980, respectively. This compound showed an SSMD in test [10] of -8.15. In test [10], the plate-normalised HSF1 focus index is 0.592 (inactive). For the same compound, the z-score in test [13] is -0.705 (inactive).

One may read the remaining activity as the signal under treatment as a percentage of the control signal. By viability is commonly meant a read-out of living cells in per cent, often relative to untreated cells. The AC50 is the concentration giving half of the maximal activity seen. A word on the IC50: it is the midpoint of a concentration-inhibition curve.
